Measured values reported in PubChem BioAssay AID463173 (ICCB-Longwood Screening Facility, Harvard Medical School, 2010).
The whole screen tested about 52,000 compounds, of which about 4,300 (8.3%) were called active. Cut-off read from the data, not from the text of the source: active = survival mostly below about 52% (no sharp cut-off); inactive = mostly above about 56%. Many of the other results were omitted from the sample, so actives are more common in it than they were.

Test system: DeltatarO mutant
Assay: growth inhibition of S. aureus wild type versus tarO mutant, primary screen, teichoic acid synthesis inhibitors, RN4220, OD600 (AID 463173)
Conditions: OD600, 18 h, stronger effect = lower value, screened at 18.75 µg/mL (by protocol)

SMILES	survival
CC(C)CCNC(=O)CCCn1c(=O)c2cccn2c2ccccc21	68% (inactive)
Cc1ccccc1NC(=O)c1c(C)oc2ccc(O)c(CN3CCCC3)c12	80% (inactive)
Cc1ccc(CNC(=O)CSc2ncc(S(=O)(=O)c3ccc(C)c(Cl)c3)c(=O)[nH]2)cc1	77% (inactive)
O=C1/C(=C\c2cccnc2)SC(=S)N1C1CCS(=O)(=O)C1 (stereo not given)	93% (inactive)
CCOc1cc(C2c3c(-c4ccccc4O)n[nH]c3C(=O)N2CCc2ccccc2)ccc1O (stereo not given)	29% (active)
Cc1ccc(NS(=O)(=O)c2ccc3[nH]c4c(c3c2)CCCCCC4)cc1C	-1% (active)
Cc1ccc(CN2C(=O)C3(c4ccccc42)N(c2cccc(F)c2)C(=O)CS3(=O)=O)cc1 (stereo not given)	75% (inactive)
CN1CCN(C2(CNC(=O)c3ccc([N+](=O)[O-])cc3)CCCCC2)CC1	102% (inactive)
CCCCn1cc(S(=O)(=O)c2ccc(CC)cc2)c(=O)c2cc(F)c(N3CCCC(C)C3)cc21 (stereo not given)	115% (inactive)
Cc1ccc(-c2cc(NC(=O)C(C)Oc3ccccc3F)on2)cc1 (stereo not given)	33% (active)
Cc1ccc(-c2c3c(=O)n(C)c(=O)n(C)c3cn2-c2cc(C)ccc2O)cc1	75% (inactive)
Cc1cn2c(=O)cc(COC(=O)c3cccc(NC(=O)C(C)Oc4ccccc4)c3)nc2s1 (stereo not given)	95% (inactive)
COc1ccc2c(c1)c(CC(=O)Nc1cc(C)c(OC)c(C)c1)c(C)n2C(=O)c1ccc(Cl)cc1	71% (inactive)
COCCn1c(SCC(=O)c2c[nH]c3ccccc23)nc2cc(C(=O)NCC(C)C)ccc2c1=O	100% (inactive)
CCc1cccc(CC)c1NC(=O)Cn1nnc2sc(-c3ccccc3)cc2c1=O	49% (inactive)
CCN1c2ccccc2-c2nc(SCC(=O)Nc3c(C)cc(C)cc3C)ncc2S1(=O)=O	102% (inactive)
COc1ccc2c(C)cc(SCC(=O)Nc3nsc(-c4ccccc4C)n3)nc2c1	35% (active)
CCCCN(CCCC)C1=C(C(=O)c2ccccc2)N(CC)S(=O)(=O)c2ccccc21	60% (active)
Cc1ccc(/C=C/c2nc3ccccc3n2S(=O)(=O)c2cccc(Cl)c2)cc1	77% (inactive)
CCN(c1ccc(C)cc1)S(=O)(=O)c1nnc(NC(=O)C2CCCCC2)s1	109% (inactive)
O=C(Cn1c(=O)oc2cc(S(=O)(=O)N3CCCCCC3)ccc21)Nc1ccc(F)cc1F	84% (inactive)
O=C(COc1ccccc1[N+](=O)[O-])N1CCC(c2nc3ccccc3o2)CC1	79% (inactive)
CC(=O)N1Cc2ccccc2C(C)CC12CCCC2 (stereo not given)	119% (inactive)

SMILES	survival
CCOc1ccc(Cn2nnc(C(=O)Nc3ccc(Cl)cc3)c2N)cc1	88% (inactive)
CCOc1ccc(S(=O)(=O)NC(=O)N(CC)Cc2cc3ccccc3o2)cc1	76% (inactive)
CCCn1c(CCCNC(=O)c2ccccc2OC)nc2ccccc21	111% (inactive)
COc1ccccc1NC(=O)CSc1oc(-c2ccc(F)cc2)nc1S(=O)(=O)c1ccc(Br)cc1	49% (active)
O=C(CSc1nc2ccccc2n1CC(=O)Nc1ccc(F)cc1F)Nc1ccc(F)cc1	89% (inactive)
CCOc1cccc(C(=O)Nc2ccc3oc(-c4cccnc4)nc3c2)c1	56% (inactive)
Cc1ccc(NCc2ccccc2-c2nnc(-c3ccccc3Cl)o2)c(C)c1	83% (inactive)
O=C(N/C(=C\c1ccc(F)cc1)C(=O)N1CCOCC1)c1ccccc1	98% (inactive)
Cc1ccc(-c2c(CN3CCN(c4cc(Cl)ccc4C)CC3)csc2C)cc1	51% (inactive)
O=C(Nc1c2c(nn1-c1ccc(Cl)cc1)CS(=O)(=O)C2)c1cccc(F)c1	55% (inactive)
Cc1nc2ccccc2n1C(C)c1ccccc1 (stereo not given)	77% (inactive)
CCC(Oc1ccc(F)cc1)C(=O)Nc1nc(-c2ccc(F)cc2)ns1 (stereo not given)	-2% (active)
O=C(Cc1ccc(F)cc1)NCCc1csc(-c2cccc(F)c2)n1	88% (inactive)
COc1ccccc1-c1cc(C(F)(F)F)nc(S(=O)(=O)CCCC(=O)Nc2ccc(F)c(Cl)c2)n1	87% (inactive)
COc1cccc(N2CC(NC(=O)c3cccs3)CC2=O)c1 (stereo not given)	74% (inactive)
CC(=O)c1ccc(NC(=O)c2cccc(NC(=O)N3CCSc4ncccc43)c2)cc1	79% (inactive)
COc1ccc(C(C(=O)NCc2ccccc2)N(C(=O)Cn2nnc3ccccc32)c2cccc(OC)c2)cc1 (stereo not given)	50% (inactive)
Cc1[nH]n2c(=O)cc(-c3ccc(Cl)cc3)nc2c1-c1ccccc1	3% (active)
CCOc1ccccc1C(=O)Nc1c(C(=O)Nc2ccc(F)cc2)oc2ccccc12	83% (inactive)
Cc1ccnc(NC(=O)c2c(C)oc3ncn(CC(C)C)c(=O)c23)c1	92% (inactive)
CCCCCOc1ccc(Cn2c(=O)oc3ccc(C)cc32)cc1OC	4% (active)
Cc1ccc(S(=O)(=O)N(CC(O)Cn2c3ccccc3c3ccccc32)c2cccc(C(=O)NCCO)c2)cc1 (stereo not given)	56% (inactive)
COc1cccc(OCc2nc3ccccc3n2C)c1	57% (inactive)

SMILES	survival
COc1ccc(NC(=O)CSc2nc3ccccc3n2Cc2cccc(OC)c2)cc1	134% (inactive)
O=C(Nc1nc2nc(-c3ccccc3)cc(=O)n2[nH]1)c1ccc(Cl)cc1	65% (inactive)
Cc1ccc2c(Sc3ccc(Cl)cc3)c(C(=O)N3CCC(C)CC3)[nH]c2c1	69% (inactive)
Cc1ccc(NS(=O)(=O)c2ccc3c(c2)CCCN3C(=O)C2CCC2)cc1Cl	107% (inactive)
Cc1ccc(CNC(=O)CSCc2nc(-c3cccc(C)c3)oc2C)cc1	-5% (active)
COc1ccc(OC)c(NC(=O)c2cc3cccc(OC)c3oc2=O)c1	77% (inactive)
Cc1ccc(C)c(N2CCN(C(=O)c3nn(C)c4c3CS(=O)(=O)c3ccccc3-4)CC2)c1	49% (active)
O=C(Nc1cc(C(F)(F)F)ccc1Cl)c1cc(S(=O)(=O)NCc2ccccc2)ccc1F	55% (inactive)
CCOC(=O)c1cnc(SC2CCc3ccccc3C2=O)nc1N (stereo not given)	79% (inactive)
Cc1ccc(S(=O)(=O)c2nc(-c3cccc(C)c3)oc2N2CCCCC2)cc1	6% (active)
Cc1cccc(NC(c2cccc(Cl)c2)c2ccc3cccnc3c2O)n1 (stereo not given)	2% (active)
O=C(CNC(=O)c1ccccc1)OCc1cc(=O)n2nc(C3CCCCC3)sc2n1	90% (inactive)
CCOc1ccc(Cn2c(-c3ccc(OCC)c(OC)c3)nc3ccccc32)cc1OC	79% (inactive)
CCOc1ccccc1C(=O)N1CCN(CCc2ccccn2)CC1	67% (active)
Cc1cc(C)n(-c2nc3ccccc3nc2Nc2ccc(N(C)C)cc2)n1	-2% (active)
CN(C)CCNC(=O)c1ccc(-n2c(-c3ccccc3)cc3c2CCCC3)cc1	33% (active)
CCOc1ccc(C(=O)c2cn(CC(=O)Nc3ccc(OC)cc3)c3cc4c(cc3c2=O)OCCO4)cc1	82% (inactive)
CC1(C)CC(N=Cc2c(O)[nH]c(=O)[nH]c2=O)CC(C)(C)N1	85% (inactive)
CCC(=O)Nc1cccc(OCc2cc(=O)n3cc(C)ccc3n2)c1	55% (inactive)
Cc1ccccc1N(C)S(=O)(=O)c1nnc(NC(=O)C(C)C)s1	69% (inactive)
O=C(Nc1ccc(Cl)c(C(F)(F)F)c1)c1ccc2c(c1)CCN2S(=O)(=O)c1ccccc1	43% (active)
Cc1nc2c(-c3ccc(F)cc3)c(C)nn2c(C)c1CCC(=O)NCc1ccc(Cl)cc1	96% (inactive)
Cc1cc(=O)[nH]c2nnc(SCC(N)=O)n12	69% (inactive)

SMILES	survival
CC(=O)Nc1ccc(NC(=O)c2cc(-c3cccs3)on2)cc1	78% (inactive)
Cc1cc2oc(=O)c(CC(=O)O)c(C)c2c2occ(-c3ccc(F)cc3)c12	49% (inactive)
CC(=O)N1CCc2c(sc(NC(=O)CSc3ccccc3)c2-c2nc3ccccc3s2)C1	109% (inactive)
O=C(CSc1nnc(-c2ccco2)o1)NC(c1ccccc1)c1ccccc1	61% (active)
Cc1cccc(NC(=O)c2cc(-c3ccc4c(c3)OCCO4)on2)c1	69% (inactive)
COC(=O)c1ccc(OCC2c3cc(OC)c(OC)cc3CCN2C(=O)COc2ccc(Cl)cc2)cc1 (stereo not given)	78% (inactive)
Cc1ccc(-c2onc(C)c2C)cc1S(=O)(=O)N1CCc2ccccc21	86% (inactive)
Cc1ccc(/C=C/c2onc(C)c2S(=O)(=O)N2CCC(C(=O)Nc3ccccc3C(F)(F)F)CC2)cc1	75% (inactive)
COc1ccc2oc(=O)c(C(=O)Nc3ccc(O)cc3)cc2c1	98% (inactive)
COc1ccc(C2c3c(n(C)c4ccccc34)C(=O)N2CC(=O)Nc2cccc(Cl)c2)cc1 (stereo not given)	80% (inactive)
Cc1nnc(SCc2ccccc2)c2cc3sccc3n12	53% (inactive)
CC(=O)Nc1ccc(-n2cc3c(c2-c2ccc(C)cc2)c(=O)n(C)c(=O)n3C)cc1	92% (inactive)
Cc1ccc(-c2nc(CS(=O)(=O)CC(=O)NC(C)CCc3ccccc3)c(C)o2)cc1 (stereo not given)	63% (inactive)
Cc1ccc(NC(=O)c2sc3nc(-c4ccncc4)ccc3c2N)cc1	131% (inactive)
CCN(Cc1ccccc1)Cc1c(O)ccc2c(=O)c(-c3ccccc3Cl)c(C(F)(F)F)oc12	74% (inactive)
Cc1ccc2cccc(NC(=O)c3cccc4ccccc34)c2n1	-2% (active)
COc1ccc(OC)c(NC(=O)CCn2cnnn2)c1	80% (inactive)
Cc1ccc(NS(=O)(=O)c2ccc(-c3cc(C)no3)cc2)c(Br)c1	75% (inactive)
Cc1ccccc1NC(=O)C(=O)NCC(c1ccc2c(c1)OCO2)N1CCN(c2ccccc2)CC1 (stereo not given)	73% (inactive)
CC(C)C(c1nnnn1Cc1ccccc1)N1CCN(c2ccccc2)CC1 (stereo not given)	87% (inactive)
Cc1ccc(NC(=O)C(C)Sc2n[nH]c(-c3ccccc3O)n2)cc1 (stereo not given)	23% (active)
